Active and inactive are the calls of the source. The calls were made as follows: active = hit-call score of the fitted dose curve at least 0.9, where 1 is the maximum; inactive = score below 0.9.
Experiment: APR_HepG2_p53Act_1hr: Apredica 1-hour HepG2 Assay for p53 Activation (AID 2282671)
Conditions: high-content imaging, actives raise or lower the signal
Procedure: APR_HepG2_1hr is a cell-based, multiplexed-readout assay that uses HepG2, a human liver cell line, with measurements taken at 1 hour after chemical dosing in a 384-well plate.APR_HepG2_p53Act_1hr is one of 10 assay component(s) measured or calculated from the APR_HepG2_1hr assay. It is designed to make measurements of dna content, a form of viability reporter, as detected with fluorescence intensity signals by HCS Fluorescent Imaging technology.Data from the assay component APR_HepG2_p53Act_1hr was analyzed into 1 assay endpoint. This assay endpoint, APR_HepG2_p53Act_1hr, was analyzed with bidirectional fitting relative to DMSO as the negative control and baseline of activity. Using a type of viability reporter, measures of protein for gain or loss-of-signal activity can be used to understand the signaling at the pathway-level as they relate to the gene TP53. Furthermore, this assay endpoint can be referred to as a primary readout, because this assay has produced multiple assay endpoints where this one serves a signaling function. To generalize the intended target to other relatable targets, this assay endpoint is annotated to the dna binding intended target family, where the subfamily is tumor suppressor.
Cells were treated with dimethyl sulfoxide (DMSO) as a solvent control at a final concentration of 0.5% v/v or with compounds in DMSO with a resulting final DMSO concentration of 0.5% v/v. Compound treatment was done at concentrations of 0.39, 0.78, 1.56, 3.12, 6.24, 12.5, 25, 50, 100, and 200 uM in duplicate on each plate. Cells were treated with compounds for 1, 24, or 72 hr. Carbonyl […] m-chloro-phenylhydrazone (CCCP) and taxol were used as positive controls for mitochondrial function and cytoskeletal stability, respectively; DMSO served as the negative control for this experiment. Cells were fixed by the direct addition of 50 uL formaldehyde in Hank's Balanced Salt Solution (HBSS) to a final concentration of 3.7%. After incubation in the fixation medium for 30 min at room temperature (293-298 K), cells were rinsed twice with HBSS and treated with cell permeabilization buffer (16 uL of 0.5% Triton X-100) for 10 min at room temperature (293-298 K) before labeling. For mitochondrial membrane potential and mitochondrial measurements, pre-fixed cells were incubated with 50 uL of MitoTracker Red CMXRos (Invitrogen) at a concentration of 250 nM for 30 min before fixation. In the remaining cases, post-fixed cells were labeled by incubation with a multiplexed mixture of primary antibodies in HBSS for 60 min at room temperature (293-298 K) to detect immunoreactivity of c-Jun (1:500), phospho-histone H3 (1:100), phospho-histone H2A.x (1:200), p53 (1:400), alpha-tubulin (1:200) and Hoechst 33342 (2 ug/mL). Cells were labeled for multiplexed imaging on two separate plates: a) Hoechst 33342, MitoTracker Red, phospho-histone H3, and alpha-tubulin, and b) Hoechst 33342, phospho-histone H2A.x, and c-Jun. A final rinse with HBSS (50 uL) was performed before analysis. The primary and secondary antibodies for the proteins were phospho-histone H3 (rabbit anti-phospho-histone H3 and FITC-donkey anti-rabbit IgG), phospho-histone H2A.x (mouse anti-phospho-histone H2A.x and FITC-donkey anti-mouse IgG), c-Jun (rabbit anti-phospho-c-Jun and Cy3-donkey anti-rabbit IgG), p53 (sheep anti-p53 and Cy5-donkey anti-sheep IgG), alpha-tubulin (mouse anti-alpha-tubulin and Cy5-donkey anti-mouse IgG). These antibodies are available as the CellCiphr HepG2 assay kit (Millipore).Digital images of each well were captured using a Cellomics ArrayScan VTI (Thermo Scientific Cellomics) (0.8 NA objective, 0.63x optical coupler, and XF-93 filter set) at 20x magnification. The images were acquired using the autofocus feature of the ArrayScan instrument, which entails the following steps. First, the camera focuses on channel 1 (Hoechst 33342), where nuclei are identified. Second, a Z offset of 1 um is used for capturing mitochondria (MitoTracker Red). […]

| Compound | outcome |
| --- | --- |
| CCOP(=S)(OCC)Oc1cc(C)nc(C(C)C)n1 | inactive |
| CCOC(=O)COc1cc(-c2nn(C)c(OC(F)F)c2Cl)c(F)cc1Cl | inactive |
| CC1(C(=O)Nc2ccc(O)c(Cl)c2Cl)CCCCC1 | inactive |
| CC(C)=CC1C(C(=O)OCN2C(=O)C3=C(CCCC3)C2=O)C1(C)C (stereo not given) | inactive |
| CCOP(=O)(NC(C)C)Oc1ccc(SC)c(C)c1 (stereo not given) | inactive |
| CCCCSP(=O)(SCCCC)SCCCC | inactive |
| CNc1cnn(-c2cccc(C(F)(F)F)c2)c(=O)c1Cl | inactive |
| CCCCN(CC)c1c([N+](=O)[O-])cc(C(F)(F)F)cc1[N+](=O)[O-] | inactive |
| CC(COc1ccc(Oc2ccccc2)cc1)Oc1ccccn1 (stereo not given) | inactive |
| CN(C)C(=O)Nc1cccc(C(F)(F)F)c1 | inactive |
| COc1ccc(C(=CC(=O)N2CCOCC2)c2ccc(Cl)cc2)cc1OC | inactive |
| CCC(CC)Nc1c([N+](=O)[O-])cc(C)c(C)c1[N+](=O)[O-] | inactive |
| CC(=NC#N)N(C)Cc1ccc(Cl)nc1 | inactive |
| CCOP(=S)(OCC)OC(Cl)C(Cl)(Cl)Cl (stereo not given) | inactive |
| CSc1nc(NC(C)C)nc(NC(C)C)n1 | inactive |
| COP(=O)(OC)SCn1c(=O)oc2cc(Cl)cnc21 | inactive |
| C[N+]1(C)CCCCC1 | inactive |
| CCOP(=S)(OCC)Oc1ccc2c(C)c(Cl)c(=O)oc2c1 | inactive |
| CCCOc1nn(C(=O)NS(=O)(=O)c2ccccc2C(=O)OC)c(=O)n1C | inactive |
| CCOP(=O)(OCC)Oc1cc(C)nc(C(C)C)n1 | inactive |

| Compound | outcome |
| --- | --- |
| CCOP(=S)(OCC)Oc1ccc([N+](=O)[O-])cc1 | inactive |
| N#CSCSC#N | inactive |
| FC(F)C(F)(F)OCC(Cn1cncn1)c1ccc(Cl)cc1Cl (stereo not given) | inactive |
| CSc1nnc(C(C)(C)C)c(=O)n1N | inactive |
| CC(Oc1cccc(Cl)c1)C(=O)O (stereo not given) | inactive |
| Cc1nn(-c2cc(NS(C)(=O)=O)c(Cl)cc2Cl)c(=O)n1C(F)F | inactive |
| CCCCOC(=O)[C@@H](C)Oc1ccc(Oc2ccc(C#N)cc2F)cc1 | inactive |
| CCOP(=S)(Oc1cnc(C(C)(C)C)nc1)OC(C)C (stereo not given) | inactive |
| C#CC(C)(C)NC(=O)c1cc(Cl)cc(Cl)c1 | inactive |
| CNC(=O)ON=C(SC)C(=O)N(C)C | inactive |
| O=c1ccc(=O)[nH][nH]1 | inactive |
| CC1=NNC(=O)N(/N=C/c2cccnc2)C1 | inactive |
| S=C1NCCN1 | inactive |
| C[Si](Cn1cncn1)(c1ccc(F)cc1)c1ccc(F)cc1 | inactive |
| COP(=O)(NC(C)=O)SC (stereo not given) | inactive |
| CCOC(=O)CC(SP(=O)(OC)OC)C(=O)OCC (stereo not given) | inactive |
| CC(C)[C@H](C(=O)O[C@H](C#N)c1cccc(Oc2ccccc2)c1)c1ccc(Cl)cc1 | inactive |
| CCOP(=S)(OCC)SCCSCC | inactive |
| CCNc1nc(Cl)nc(NC(C)(C)C#N)n1 | inactive |
| CNC(=O)ON=C(C)SC | inactive |
